Screening results from PubChem BioAssay.
KDM5B inh – blocks human KDM5B histone demethylase activity | AID 1347165 | Q9UGL1 | KDM5B demethylase, FDH-coupled NADH fluorescence (FDH is formaldehyde dehydrogenase) | 220,000 compounds, 2.6% hits | Potency, µM (highest dose often 57.7 µM), hits mostly inhibitors; active means well fitted inhibition curve with a large enough effect; further: 0% is about no effect; nearly all actives have a fitted effect of over 70% in size
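KDM5BΔAP (200 nM final) in 50 mM HEPES pH 7.5, 0.01% Tween-20 was preincubated 10 min at RT with compound over a concentration range. Substrate mix (H3K4me3 12.5 µM, α-KG 25 µM, Fe²⁺, ascorbate, NAD⁺, FDH) was added, and NADH fluorescence change over 30 min gave dose-response curves.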
* = called active by the depositor; i = inactive. Many of the other results were omitted from the sample, so hits are more common in it than they were. Potency means the concentration at half of the fitted maximal effect.

SMILES	KDM5B inh
O=C1COc2ccc(OCc3ccc(F)cc3)nc2CN1CCOc1ccccc1	i
COC[C@@H]1CN(c2ncccn2)C[C@H]1C(=O)Nc1ccc(OC)nc1	25.1µM*
C=CCN(C)C(=O)CC1COc2ccc(C(=O)N(C)C)cc2N1C (stereo not given)	i
Cn1ccc2c(C(=O)N[C@@H]3CCOC[C@H]3Oc3ccccn3)cccc21	i
COc1cccc(CNC(=O)c2cnc3c(-c4ccc(F)cc4)c(C)nn3c2C)c1	i
CN1CCc2c([nH]c3ccccc23)C12CCN(C(=O)c1cc(CN3CCOCC3)on1)CC2	i
COc1ccc(-c2noc([C@@H](C)NC(=O)C3CCCCC3)c2C(=O)O)cc1	i
N#Cc1cccc(CN2C3CCC2CN(C(=O)c2ccncc2)C3)c1	i
Cc1ccccc1Cc1c(C)nc2c(C(=O)N3CCC(Cc4nncn4CC4CC4)CC3)cnn2c1C	25.1µM*
Cc1ccccc1-c1noc(Cn2cnc3c2c(=O)n(C)c(=O)n3C)n1	i
COc1cccc(C(=O)NCc2ccccc2)c1	i
Cc1ncc(C(=O)N2CCC3(CC(=O)NC3=O)C2)c(-c2ccccc2)n1 (stereo not given)	i
Cc1noc2c(NCCN3CCOCC3)cc(-c3ccccc3)nc12	i
O=C(COc1cccc(-c2nnc3n2CCCC3)c1)Nc1ccc(Br)cc1	i
CC(=O)NC1(C)CCN(Cc2ccc(Nc3ccc(N4CCOCC4)c(F)c3)cc2)C1 (stereo not given)	i
COc1cc(OC)cc(C(=O)Nc2cc(C)c(O)c(-c3nc4ccccc4o3)c2)c1	i
COc1ccc(-c2c[nH]c3c(SCC(=O)Nc4ccc(OC)c(OC)c4)ncnc23)cc1	i
COc1cc(NC(=O)N2CCCC(Cn3cnc4cccnc43)C2)cc(OC)c1OC (stereo not given)	i
CC(C)c1cc(C(=O)N2CCN(c3ncccc3C#N)CC2)n(C)n1	31.6µM*
COCCN(C)C[C@@H]1CN(C(=O)c2nc(-c3ccccc3)[nH]c2C)C[C@@H]1CO	i
COc1ccc(N/C=C/C(=O)c2ccc(C)c(C)c2)cc1Cl	i
CN(C)CCCOCC1(C)COc2ccc(C(=O)Nc3ccc(F)c(Cl)c3)cc2N1 (stereo not given)	28.2µM*
Cc1nc(N2CCC(NC(=O)c3ccc4ccccc4n3)CC2)cc(C(F)(F)F)n1	i
Cc1cccc(NC(NC(=O)c2cccc(Cl)c2)C(Cl)(Cl)Cl)c1 (stereo not given)	i
O=C(CN1C(=O)NC(c2ccc(Cl)cc2)C2=C1COC2=O)Nc1cc(F)cc(F)c1 (stereo not given)	i
SMILES	KDM5B inh
CC(C)(C)C(=O)COC(=O)c1ccccc1SCC(=O)NCCc1ccc2c(c1)OCCO2	i
CCN(Cc1ccccc1)C(=O)CCc1nc(C2CCCN2S(C)(=O)=O)no1 (stereo not given)	i
Cc1cccc(OCC2(CNC(=O)c3cccc(F)c3)C[C@@H](O)[C@@H](O)C2)n1 (stereo not given in full)	i
CN(C)C[C@@H]1CN(c2ncccn2)C[C@H]1NC(=O)c1ccccc1Cl	22.4µM*
COc1cccc(NC(=O)c2ccc3c(c2)NC(C)(COc2ccc4[nH]ccc4c2)CO3)c1 (stereo not given)	31.6µM*
CCC(C)NC(=O)C(NC(=O)c1ccc(OC)cc1)C1CCN(C(=O)c2ccccc2C)CC1 (stereo not given)	i
Cc1c(Cl)cccc1N(CC(=O)N1CCc2ccccc2C1)S(C)(=O)=O	i
O=C(NCc1ccc(Cl)nc1)c1cc2cccnn2n1	35.5µM*
Cn1cc(-c2cc(=O)c3ccnc(-c4cccc5[nH]ccc45)c3o2)cn1	i
COCC1CN(C(=O)CCn2nc(C)cc2C)CC12CCOCC2 (stereo not given)	i
COc1ccc(CC(=O)OCC(=O)c2ccc(OC(=O)c3ccco3)cc2)cc1	i
CN(C)CCN(C)C(=O)c1ccc(-c2ncc3cnc(-c4cccc(F)c4)cn23)cc1	39.8µM*
CS(=O)(=O)N(C1CC1)C1CCOC2(CCN(C(=O)CCCc3ccccc3)CC2)C1 (stereo not given)	i
FC(F)Oc1ccccc1C=C(c1nc2ccccc2s1)c1nc2ccccc2s1	i
O=C(Nc1cccnc1)c1nc2c(o1)CCN(Cc1cccc(O)c1)CC2	i
N#C/C(=C/c1ccc(OC(F)F)cc1)C(=O)Nc1cccc(C(F)(F)F)c1	i
O=C(c1ccsc1)N1CCN(c2cc(-c3ccc(Cl)cc3)[nH]n2)CC1	i
COC(=O)CN(Cc1ccccc1)Cc1ccco1	i
CCN1CCC(CCNC(=O)C2CCCN(C(=O)c3ccccc3)CCC(=O)NCC2)CC1 (stereo not given)	i
O=C(NC1CCCc2c1[nH]c1ccccc21)c1n[nH]c2c1CCCC2 (stereo not given)	14.1µM*
Cc1nc(-c2cccs2)c(CC(=O)N2CCc3ccccc3C2)s1	i
CN(C)C[C@@H]1CN(S(C)(=O)=O)C[C@H]1NC(=O)c1cc2ccccc2[nH]1	31.6µM*
O=C(NCC1Cn2cccc2C(=O)N1Cc1ccccc1)Nc1ccccc1F (stereo not given)	i
COc1ccc(S(=O)(=O)N2CCC(c3nc4ccccc4[nH]3)CC2)cc1	i
CCc1ccc(/C(C)=N/NC(=O)c2csc(CC)c2)cc1	i
SMILES	KDM5B inh
COc1ccc(CNC(=O)c2ccc3nc(Cc4ccccc4F)oc3c2)cc1	i
CC[C@@H]1[C@@H](NC(=O)c2oc(COc3ccccc3)cc2C)[C@@H]2CCO[C@H]12	i
COc1cccc(CCC(=O)N2CCC3(CC2)N=C(c2ccccc2)NO3)c1	i
CC/C=C(/C)C(=O)NC(C)CN1CCOCC1 (stereo not given)	i
O=C1c2cnc(-c3cccc(CO)c3)nc2OCCN1Cc1ccccc1	i
Cc1ccc2[nH]cc(CCNC3CC(=O)N(c4ccc(F)cc4)C3=O)c2c1 (stereo not given)	i
O=c1[nH]c(CN2CCCCCCC2)nc2ccsc12	i
Ic1ccc(SN(Cc2ccco2)Sc2ccc(I)cc2)cc1	i
O=C(COc1ccc(F)c(Cl)c1)N[C@H]1C[C@@H]2OCC[C@H]12	i
NC(N)=NCc1ccco1	i
CC(=O)c1nnn(-c2nc(N3CCCCC3)nc(N3CCOCC3)n2)c1C	i
CCOC(=O)N1CCC(Nc2ncncn2)CC1	i
Cc1cc(C(=O)N2CCCC(c3nc(C4CCOCC4)no3)C2)n(C)n1 (stereo not given)	i
COc1ccc(CCNC(=O)/C(=N/O)c2ccccc2)cc1OC	i
Cn1cc(CN2CCOC[C@H](Oc3cnccn3)C2)cn1	i
COc1ccc(-c2nc(C3CC3)nc3c2CCN(Cc2cccn2C)CC3)cc1	50.1µM*
O=C([C@@H]1CCCN1Cc1cc(=O)c2cc(F)ccc2[nH]1)N1CCCCC1	28.2µM*
CN1C(=O)c2cccn2CC1CNC(=O)Cc1c[nH]c2ccccc12 (stereo not given)	i
C(=N\N=C(c1ccccc1)c1ccccc1)/c1cn(-c2cccs2)nc1-c1ccccc1	i
c1cn(-c2ccc(-c3nc(C4CCOC4)no3)cc2)cn1 (stereo not given)	i
COc1ccc(-c2ccc3c(c2)C(=O)N2CC[C@H](NS(=O)(=O)c4cccs4)[C@H]2C(=O)N3)cc1	22.4µM*
Cc1ccc(CN2CC[C@@H]3[C@H]2C(=O)NC[C@H](CCC(=O)N2CCN(C)CC2)N3C)cc1	i
Cc1cc(F)ccc1-c1[nH]nc2ncc(-c3cn[nH]c3)nc12	28.2µM*
Cc1ccc(C)c(S(=O)(=O)c2nnn3c2nc(Nc2ccc(C)c(C)c2)c2ccccc23)c1	i
COC(=O)CNC(=O)c1cc(-c2cccc(C(F)(F)F)c2)c2nncn2n1	79.4µM*
Cc1nnc2ccc(N3CCOCC3)nn12	i
